HePTP inh: inhibitors of human HePTP phosphatase, primary screen, biochemical, absorbance, leukemia target; recombinant HePTP phosphatase activity, OD absorbance; inhibition, % at 20 µM; 110,000 compounds, 0.64% hits; in the data active means inhibition above about 50%;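 further: plate controls were vehicle for no effect and reference inhibitor for full effect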
Calb biofilm kill: clotrimazole potentiators killing Candida biofilms, primary screen, with clotrimazole, Alamar Blue. 85,000 compounds, 0.14% hits. AID 834, 2007. C. albicans biofilm + clotrimazole. inhibition, % at 6 µM;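 active means inhibition above 20%; inactive means inhibition below 20%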;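 further: preformed 24 hr biofilms exposed to compound for 48 hr; 0% = biofilm without compound and 100% = blank killed by clotrimazole plus chlorhexidine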
hDAT+cocaine: changed hDAT dopamine uptake under cocaine IC80, either direction, primary screen, cocaine antagonist project, cell-based, LLC-PK1 hDAT, [14C]-dopamine uptake, MLSMR. B-score at 10 µM. LLC-PK1 hDAT cells, [14C]-dopamine uptake with cocaine IC80; actives deviate in either direction. AID 449768, 2010. 110,000 compounds, 1.3% hits. Sodium-dependent dopamine transporter (Homo sapiens), Q01959;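 active means Z score or B-score, a plate-position-corrected score, falls beyond the plate's 99.7% confidence bounds, in either direction; inactive means both scores lie inside the 99.7% bounds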;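 further: scored against the spread of the other compound wells on the same plate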
D1 allo mod: D1 CRE-luciferase signal change, two-sided – cell-based, HEK293 D1, dopamine EC30, D1 allosteric modulator project, primary screen. AID 641, 2007. 58,000 compounds, 5.9% hits. B-score at 10 µM. dopamine EC30 potentiation; actives deviate in either direction;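 active means luminescence count or its row- and column-corrected plate score outside the 99.7% band of the plate's sample wells, on either side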
PLAP activator: PLAP enzyme activators, biochemical, luminescence, HTS; purified PLAP enzyme, luminescent substrate read-out; active compounds read high; activation fold at 20 µM; 96,000 compounds, 1.2% hits; AID 696, 2007; in the data active means activation fold above about 2
Target sequence (P05187 whole entry, looked up): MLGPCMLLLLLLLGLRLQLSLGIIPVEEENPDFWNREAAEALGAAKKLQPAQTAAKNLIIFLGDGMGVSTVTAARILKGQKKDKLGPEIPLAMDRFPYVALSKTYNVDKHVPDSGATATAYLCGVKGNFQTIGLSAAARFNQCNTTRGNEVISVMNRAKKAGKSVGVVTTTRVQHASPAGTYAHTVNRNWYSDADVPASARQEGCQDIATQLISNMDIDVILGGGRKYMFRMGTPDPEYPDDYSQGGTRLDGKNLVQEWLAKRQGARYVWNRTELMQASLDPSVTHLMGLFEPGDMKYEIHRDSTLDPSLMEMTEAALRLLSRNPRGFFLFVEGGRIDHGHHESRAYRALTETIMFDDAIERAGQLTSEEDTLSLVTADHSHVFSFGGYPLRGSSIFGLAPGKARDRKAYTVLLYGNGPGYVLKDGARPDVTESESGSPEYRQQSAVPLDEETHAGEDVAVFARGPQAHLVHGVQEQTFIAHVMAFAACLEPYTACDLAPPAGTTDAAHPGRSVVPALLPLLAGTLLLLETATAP
TNAP act mid DEA: human TNAP enzyme activators, primary screen, biochemical, luminescent, intermediate phosphate acceptor level. Alkaline phosphatase, tissue-nonspecific isozyme (Homo sapiens), P05186. purified TNAP, CDP-star luminescence, 100 mM DEA, 30 min; active compounds read high; scale: 0 levamisole-inhibited, 1 vehicle-only enzyme. activation factor at 20 µM. 64,000 tested, under 10 active. AID 813, 2007;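 active means activation factor of at least 2 at 20 µM, relative to controls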
Active calls of the source: *; . = no result shown; ! = not active in a repeat. Only a selection was taken, and hits are over-represented in it overall.

SMILES | HePTP inh | Calb biofilm kill | hDAT+cocaine | D1 allo mod | PLAP activator | TNAP act mid DEA
Cc1ccccc1C1C(C=O)=C(c2cccs2)Oc2ccccc21 (stereo not drawn) | 2.0 | . | . | . | . | .
CCOc1c(C)cc(-c2ncccc2O)cc1C | 3.7 | 7.3 | -7.89*! | -0.917 | 0.9 | 1
COCc1cc(C)nc(N/N=C/c2c[nH]c3ccccc23)c1C#N | -4.5 | . | . | . | . | .
COc1ccc(-c2nnc(SCC(=O)NCCOc3ccccc3)n2-c2ccccc2)cc1 | 2.8 | . | . | . | . | .
CCOc1ccc(NC(=O)N2CCC(n3c(=O)[nH]c4ccccc43)CC2)cc1 | 2.2 | 2.7 | 2.84* | . | 1.6 | 1
CCCNC(=O)C(Cc1ccccc1)NS(=O)(=O)c1ccc2c(c1)CCC(=O)N2 (stereo not drawn) | -4.9 | 2.8 | -2.16* | 1.06 | 0.8 | 1
CCOc1cc(/C=C2\SC(=S)N(c3ccccc3)C2=O)cc(Br)c1O | -4.9 | . | . | . | . | .
CNC(=O)c1[nH]cnc1C(=O)Nc1ccc(C)cc1 | . | 1.0 | 0.229 | . | . | .
CCOC(=O)c1ccc(NC(=O)Nc2c(C)nn(C)c2C)cc1 | 10.9 | 5.4 | 0.587 | -0.118 | 0.9 | 0.9
COc1cc(CN2CCN(Cc3ccccc3Br)CC2)cc(OC)c1O | -6.7 | . | . | . | . | .
O=C1C(Cl)=CC(=NS(=O)(=O)c2ccccc2)C=C1Cl | 87.1* | . | . | . | . | .
CCOC(=O)C(=CNc1ccccc1OCC)C(=O)OCC | 0.5 | . | . | . | . | .
Cn1nc(-c2ccc(Cl)cc2)c2cc(C(=O)NCCN3CCOCC3)sc21 | -6.9 | 12.5 | 2.61* | -0.752 | 1.6 | 1
COc1ccccc1NC(=O)NCCCN1CCN(c2cccc(Cl)c2)CC1 | -6.4 | 4.1 | -1.56 | -4.18* | 1.5 | 0.9
COc1cc(C(c2c(C)[nH][nH]c2=O)c2c(C)[nH][nH]c2=O)ccc1OS(=O)(=O)c1ccccc1 | . | 4.0 | -0.523 | . | 2.5* | .
CC1CCC2(CC1)NC(=O)c1ccccc1O2 (stereo not drawn) | 4.5 | 2.8 | 0.352 | -2.42* | 0.9 | 0.9
C#CCOC(=O)CCN1C(=O)c2cccc3cccc(c23)C1=O | -17.5 | . | . | . | . | .
CCOC(=O)N1CCC2(CC1)C(C#N)=C(N)Oc1n[nH]c(CSc3ccc(C)cc3)c12 | 5.4 | 0.2 | 0.145 | -4.59* | 1.1 | 1
C/C(=N\N1C(=O)CN(Cc2ccccc2)C1c1ccccc1)c1ccccc1 (stereo not drawn) | -19.9 | . | . | . | . | .
CCOC(=O)c1ccc(N2C(=O)CC(N(Cc3ccc4c(c3)OCO4)C(=O)Nc3ccccc3)C2=O)cc1 (stereo not drawn) | . | 4.3 | 1.05 | . | 2* | .
NS(=O)(=O)c1ccc(-c2ccc(/C=C3\SC(=S)N(CCc4ccccc4)C3=O)o2)cc1 | -0.6 | . | . | . | . | .
CC(=O)OC(c1c(F)c(F)c(F)c(F)c1F)c1c(F)c(F)c(F)c(F)c1F | 2.8 | . | . | . | . | .
N#CC1=C(Nc2ccccc2)SC=C(c2ccc(Br)cc2)N=C1N1CCOCC1 | . | . | -6.21* | . | 1 | .
O=C(NCCCn1ccnc1)C(O)(c1ccccc1)c1ccccc1 | 55.8* | . | . | . | . | .
CCC(C)(C)NC(=O)C(c1cccc(OC)c1)N(C(=O)c1ccn[nH]1)c1cccc(OC)c1 (stereo not drawn) | 8.6 | 5.7 | 1.93 | -1.65 | 2.9* | 0.9
SMILES | HePTP inh | Calb biofilm kill | hDAT+cocaine | D1 allo mod | PLAP activator | TNAP act mid DEA
CCn1c2ccccc2c2nnc(SCc3ccccc3)nc21 | 2.8 | 7.4 | -0.32 | 1.48 | 1.1 | 0.9
N#Cc1c(-c2ccc(Br)cc2)cc(-c2ccco2)c(C#N)c1N | 100.7* | . | . | . | . | .
CC(C)Cc1nnc(NS(C)(=O)=O)s1 | . | 13.0 | -7.83* | . | 1.1 | .
C=CCn1c(Cc2nc3ccccc3[nH]2)n[nH]c1=S | 5.0 | 9.5 | -0.825 | 0.629 | 2* | 1.1
Cc1ccc(C)c(S(=O)(=O)Nc2c(C)n(C)n(-c3ccccc3)c2=O)c1 | -8.6 | . | . | . | . | .
CC(=O)c1c(C)[nH]c(C(=O)OCC(=O)N2CCc3ccccc32)c1C | . | 8.8 | -2.61* | . | 1.2 | .
CCOC(=O)Cn1nc(Cc2ccccc2)c2ccccc2c1=O | . | -1.4 | -0.248 | . | 1 | .
CC(=O)Nc1ccc(OCC(O)CN2CCN(c3cccc(Cl)c3)CC2)cc1 (stereo not drawn) | 7.5 | 1.3 | 0.86 | -3.1* | 1.3 | 0.8
COc1ccc(C2/C(=C(/O)c3ccccc3)C(=O)C(=O)N2c2cccc(Br)c2)c(OC)c1 (stereo not drawn) | -11.8 | . | . | . | . | .
O=C(Nc1ccc(Cc2ccncc2)cc1)C1CCC(N2C(=O)C3C4C=CC(C4)C3C2=O)CC1 (stereo not drawn) | . | . | 0.161 | . | 2.1* | .
CCOC(=O)C(Nc1cc2oc3ccccc3c2cc1OC)c1ccccc1 (stereo not drawn) | 4.5 | . | . | . | . | .
COc1ccc(C2=C/C(=C\c3ccc([N+](=O)[O-])cc3)C(=O)O2)cc1 | 3.7 | . | . | . | . | .
C=CCn1c(=O)c2ccccc2n2c(SCc3cc(=O)n4ccsc4n3)nnc12 | 6.2 | -2.4 | 2.78* | -0.0128 | 0.9 | 1
COc1ccc(NC(=O)c2ccco2)cc1NC(=O)c1cccs1 | -1.7 | -5.0 | 1.81* | -0.0303 | 0.8 | 0.8
O=C(Cn1cc2c(n1)CCCC2)NCCCN1CCN(c2ccccc2F)CC1 | 3.2 | -4.1 | -1.2 | -3.1* | 1 | 0.9
CCc1cc2c(=O)c(-c3ccc4c(c3)OCCO4)coc2cc1OC(=O)c1ccco1 | -1.7 | -0.5 | 1.38 | -2.88* | 1.1 | 0.9
C/C(=N\NC(=O)COc1ccc(Cl)cc1[N+](=O)[O-])c1cccs1 | 13.0 | . | . | . | . | .
CCOC(=O)c1ccc(-n2c(-c3ccccc3)nc3ccccc3c2=O)cc1 | 97.9* | . | . | . | . | .
CCn1cc(C(=O)O)c(=O)c2cc(F)c(N3CCN(C(=O)Nc4ccccc4)CC3)cc21 | 12.6 | 10.6 | -0.333 | -2.18* | 1.2 | 0.9
CCOc1ccc(NC(=O)C2=C(C)NC(=O)NC2c2ccc(Cl)cc2Cl)cc1 (stereo not drawn) | -0.3 | . | . | . | . | .
CCCNC(=O)c1c(N)n(-c2cccc(OC)c2)c2nc3ccccc3nc12 | 2.9 | -0.1 | 0.171 | 0.752 | 1.2 | 1
O=C(NCc1nc2ncc(Br)cc2[nH]1)c1ccccc1 | -3.7 | -4.3 | -7.35* | -0.959 | 1.6 | 0.9
CN(C)c1ccc(C(=O)Nc2nc3c(s2)CCCC3)cc1 | 4.4 | . | -0.624 | -6.05* | 0.9 | 0.9
C(=C(\c1ccccc1)c1nc2ccccc2[nH]1)/c1ccco1 | 4.9 | . | . | . | . | .
COc1ccccc1NC(=S)NNC(=O)c1ccc(O)cc1 | . | . | 0.581 | . | 2.4* | .
CCN(CC)c1ccc(NC(=O)c2ccc(F)cc2)cc1 | -2.1 | . | . | . | . | .
CCOC(=O)C(NC(C)=O)(OCc1ccc(F)cc1)C(F)(F)F (stereo not drawn) | 2.6 | -3.5 | 0.63 | -5.72* | 0.9 | 0.9
CCOc1ncnc2c1oc1nc(CC(C)C)c3c(c12)CC(C)(C)OC3 | . | 0.1 | 0.853 | . | 1.1 | .
